Rows were chosen to be rich in hits. Some 8.1% of all compounds tested hit in one or more screens of this group.
PINK1 expr mod = modulators of PINK1 expression; PINK1 immunofluorescence, high-content cytometry, 24 h; Potency, µM (series often up to 76.6 µM), without a hit: at the top dose activation (PINK1 increase), most hits filed as activators; hit rate 0.2% among 410,000; active = well fitted activation curve with a large enough effect; inconclusive = small, poorly fitted or top-dose-only effect; cell line not stated here; also: % of control where 0% means no effect; nearly all actives have a fitted effect of over 65% in size
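Compound titrations (5 concentrations, 24 h) on a stable cell line; DMSO and CCCP controls. Endpoint: fixed-cell PINK1 immunofluorescence with mitochondrial, cell and nuclear markers, scanned by microplate cytometer.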
VP16 counter = Gal4-VP16 reporter inhibition counter-screen. Potency, µM (doses to about 53.6 µM), for the others: top-dose activity, negative = inhibition, hits mostly inhibitors. Drosophila S2 Gal4-VP16 UAS-luciferase, luminescence, 20 h. hit rate 3.5% among 310,000;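 also: Gal4-VP16 expression switched on by copper sulfate through the metallothionein promoter; % is scaled to controls: 0 for no effect and ±100 for the full control effect; nearly all actives have a fitted effect of over 50% in size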
ClpP mod = qHTS Assay for Activators of ClpP; ATP-dependent Clp protease proteolytic subunit (Bacillus subtilis (strain 168)), P80244; purified B. subtilis ClpP, FRET peptide cleavage, 20 min; Potency, µM (top dose mostly 57.5 µM), inactives show at the highest dose activity change, negative = active; hit rate 1.9% among 340,000; AID 651965, 2013; active = well fitted falling curve with a large enough effect; inconclusive = small, poorly fitted or top-dose-only effect; inactive = no such curve, though single readings can be large or run the other way; also: the source files actives as falling curves though it sought activators and does not explain the sign; nearly all actives have a fitted effect of over 65% in size
Target sequence (P80244 whole entry, looked up): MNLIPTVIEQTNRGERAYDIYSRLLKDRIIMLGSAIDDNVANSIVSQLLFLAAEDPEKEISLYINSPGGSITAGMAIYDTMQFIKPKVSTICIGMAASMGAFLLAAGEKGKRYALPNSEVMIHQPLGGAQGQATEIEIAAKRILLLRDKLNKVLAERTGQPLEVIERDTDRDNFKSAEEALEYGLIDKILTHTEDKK
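Purified B. subtilis ClpP, 10 microg/mL final in Tris/HCl pH8 with KCl, BSA, glycerol and Tween-20, cleaved an Abz/nitrotyrosine-quenched decapeptide. Fluorescence (ex 320, em 430) was read at 0 and 20 min at room temperature. Delta was normalized to 5.8 microM ADEP and DMSO/no-enzyme controls.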
Epigenetic derep = epigenetic control regulation, reporter derepression | murine LDR cells, GFP reporter derepression, 30 h | Potency, µM (doses to about 53.9 µM), without a hit: top-dose GFP activation, hits mostly activators | hit rate 0.2% among 280,000; also: % of control where 0% means no effect; nearly all actives have a fitted effect of over 60% in size
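Reporter derepression read as number of fluorescent GFP-positive objects, 20-120 um in size, counted by laser-scanning cytometer. Mouse LDR line with an epigenetically silenced CMV-GFP locus; compound incubation 30 h, 37 C.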
RORg inh = blocks mouse ROR gamma transcriptional activity. Drosophila S2 Gal4-RORgamma UAS-luciferase reporter, 20 h. Potency, µM (doses to about 53.6 µM), inactives show top-dose activity change, negative = inhibition, most hits filed as inhibitors. hit rate 5.4% among 310,000. AID 2551; also: % is scaled to controls: 0 for no effect and ±100 for the full control effect; nearly all actives have a fitted effect of over 60% in size
Target sequence (P51450 whole entry, looked up, the tested form may be a part): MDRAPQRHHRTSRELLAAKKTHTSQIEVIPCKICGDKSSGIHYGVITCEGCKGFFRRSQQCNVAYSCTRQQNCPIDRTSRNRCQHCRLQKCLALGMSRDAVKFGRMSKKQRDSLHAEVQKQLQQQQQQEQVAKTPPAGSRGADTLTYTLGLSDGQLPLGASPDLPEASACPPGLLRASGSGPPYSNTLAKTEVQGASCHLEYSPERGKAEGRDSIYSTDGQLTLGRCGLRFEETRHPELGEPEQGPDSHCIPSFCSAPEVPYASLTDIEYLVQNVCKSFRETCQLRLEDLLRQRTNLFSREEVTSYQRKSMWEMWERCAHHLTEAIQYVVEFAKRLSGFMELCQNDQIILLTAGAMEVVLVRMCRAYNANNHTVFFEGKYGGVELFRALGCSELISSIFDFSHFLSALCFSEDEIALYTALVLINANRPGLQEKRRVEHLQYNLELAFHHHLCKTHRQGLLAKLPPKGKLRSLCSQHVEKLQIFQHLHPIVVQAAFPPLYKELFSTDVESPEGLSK
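Compounds are pin-transferred onto Drosophila Schneider cells expressing a copper-inducible Gal4–ROR gamma transactivation domain fusion. After 1 hr, copper sulfate is added to 700 uM final; luciferase is read 20 hr later.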
Sfp inh = inhibitors of Bacillus subtilis Sfp phosphopantetheinyl transferase. Potency, µM, without a hit: largest response in the series, negative = inhibition, hits mostly inhibitors. Q9F4F7. hit rate 3.5% among 310,000. Biochemical Sfp PPTase activity, qHTS. AID 1490;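 also: the enzyme is Sfp with the accession as filed and its product quenches rhodamine fluorescence; 0% = enzyme reaction without inhibitor and -100% = no enzyme wells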
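Reaction rates are the 30-min fluorescence difference (ex 525, em 598 nm) in wells containing 15 nM Sfp, 5 uM rhodamine-CoA and 12.5 uM BHQ-2-YbbR at pH 7.6 with 10 mM MgCl2.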
* hit, by the source's call; ? = inconclusive; . = no result shown; [ ] = remark or other dose. Unless noted, calls follow the shape of the dose curve; as a rule, active = well fitted curve in the direction sought with a large enough effect; inconclusive = small, poorly fitted or top-dose-only effect, or another doubt; inactive = no such curve, though single readings can be large; an effect the other way counts as inactive or inconclusive. Potency is read from the fitted curve at half-maximal effect.

SMILES	PINK1 expr mod	VP16 counter	ClpP mod	Epigenetic derep	RORg inh	Sfp inh
O=[N+]([O-])c1ccc(Cl)c2cccnc12	-0.4%	-12.3%	.	15.7%	20.9%	-3.9%
C=CCCC	.	-2.5%	.	.	6.2%	.
COC(=O)CCC(=O)OC1(C)C(=O)C=C2C=C(CCCNC(=O)OC(C)(C)C)OC=C2C1=O (stereo not drawn)	.	-11.1%	.	0.0%	0.7%	5.4%
O=c1c2ccccc2nc(SCc2nnc(-c3ccccc3)o2)n1-c1ccc(F)cc1F	1.1%	6.8%	25.1µM*	-2.9%	-1.5%	6.4%
O=C(NC(=S)N1CCCCC1c1cccnc1)c1ccc(F)cc1 (stereo not drawn)	0.0%	2.51µM*	0.8%	.	0.891µM*	-16.4%
CSc1nc2sc3c(c2c(=O)n1Cc1ccccc1)CCC(C(C)(C)C)C3 (stereo not drawn)	0.0%	.	-3.5%	-1.6%	.	.
CCCn1c(=O)c2sccc2n2c(CCCC(=O)NCCOC)nnc12	0.5%	.	?	-1.9%	.	.
CCc1nnc(NC(=S)Nc2ccccc2)s1	-0.5%	0.891µM*	1.5%	?	0.282µM*	-1.5%
O=C(Cn1cc(C(=O)C2CCCCC2)c2ccccc21)Nc1ccccc1Cl	1.3%	.	-2.0%	7.7%	.	.
COCC(C)NCc1cc2ccc(OC)cc2nc1N1CCN(c2ccc(F)cc2)CC1 (stereo not drawn)	3.6%	.	.	.	.	.
O=C(Nc1ncc([N+](=O)[O-])s1)c1cccs1	?	10µM*	2.7%	.	?	11.4%
CCCOC(=O)c1c(NC(=O)C2CCCO2)sc(C(=O)OC)c1C (stereo not drawn)	2.7%	-24.2%	-2.0%	-2.1%	28.4%	6.31µM*
CC1CN(C(=O)c2cc3c(=O)n4ccccc4nc3s2)CC(C)O1 (stereo not drawn)	0.5%[38.3 µM]	-1.4%	17.8µM*	0.0%	24.3%	17.0%
Cc1ccc(S(=O)(=O)N2CCCc3cc(NS(=O)(=O)c4cc(F)ccc4F)ccc32)cc1	1.8%	.	0.2%	0.5%	.	.
CC(Sc1nc2cc([N+](=O)[O-])ccc2n1-c1cccc(C(F)(F)F)c1)C(=O)NC(N)=O (stereo not drawn)	7.0%	20µM*	0.0%	1.0%	12.6µM*	10.7%
CCN1CCCc2cc(CN(CCN3CCOCC3)C(=S)Nc3ccc(C)cc3)ccc21	1.0%	-20.5%[10 µM]	.	-0.1%	3.55µM*	16.7%
CCCCc1ccc(NC(=S)N2CCCC(C)C2)cc1 (stereo not drawn)	2.2%	?	.	-0.1%	5.01µM*	-4.1%
Cc1cc(=O)n2[nH]c(-c3ccsc3-n3c(C)ccc3C)cc2n1	5.0%	5.5%	1.4%	-2.4%	27.6%	44.7µM*
COc1ccc(Cn2c(-c3ccc(OC)cc3)n[nH]c2=S)cc1	0.2%	-27.1%	.	.	7.94µM*	-1.4%
NS(=O)(=O)c1ccc(N/C=C\C(=O)c2ccc(F)cc2)cc1	0.6%	?	-2.4%	-1.3%	36.6%	-20.5%
O=c1cc(CO)oc(C(Nc2ccccn2)c2cccc(F)c2)c1O (stereo not drawn)	-0.3%	-9.4%	0.4%	-0.8%	-41.9%	10µM*
COc1cccc(NC(=S)NNC(=O)CCn2cc([N+](=O)[O-])cn2)c1	0.3%	-6.0%	.	0.0%	?	16.0%
Cc1ccc(NC2=C([N+](=O)[O-])CS(=O)(=O)C2)cc1	-1.6%[38.3 µM]	13.7%	-0.1%	7.8%	-6.0%	3.9%
CCc1ccc(-c2nc(CS(=O)CC(=O)NCCc3ccc(Cl)cc3)c(C)o2)cc1 (stereo not drawn)	2.5%	.	-1.9%	0.0%	.	.
COC(=O)c1ccc2c(=O)n(Cc3ccc(C(=O)NCCCN4CCOCC4)cc3)c(=S)[nH]c2c1	2.7%	-29.8%	.	.	0.8%	9.8%
SMILES	PINK1 expr mod	VP16 counter	ClpP mod	Epigenetic derep	RORg inh	Sfp inh
Cc1ccc(S(=O)(=O)Nc2ccccc2C(=O)Nc2ccc(S(=O)(=O)Nc3nccc(C)n3)cc2)cc1	-1.5%	-10.8%	12.6µM*	-3.0%	10.3%	15.1%
COc1ccc(C(=O)Oc2ccc(C3NC(=O)c4c(sc5c4CCN(C)C5)N3)cc2OC)cc1 (stereo not drawn)	0.3%	.	17.8µM*	5.5%	.	.
COc1ccc2c(C)nc(N/C(N)=N/S(=O)(=O)c3ccc(C)cc3)nc2c1	-0.1%	-2.2%	.	-3.2%	-2.9%	12.8%
CN(C)S(=O)(=O)c1cccc(NC(=O)COC(=O)[C@H](Cc2ccccc2)NC(=O)c2ccco2)c1	-0.8%	.	28.2µM*	.	.	.
O=C(Cn1nc(-c2ccccc2Cl)ccc1=O)Nc1ccccc1-c1ccccc1	3.6%	0.3%	14.1µM*	-0.1%	-4.6%	17.2%
NC(=S)N/N=C/c1ccc(-n2nncc2-c2ccc(Cl)cc2)cc1	0.8%	?	.	.	5.62µM*	-2.3%
Oc1ccc(NC(=S)Nc2ccc(F)cc2)cc1	1.9%	-6.3%	1.5%	.	24.5%	-11.8%
Cc1ccccc1C(=O)Oc1cc(-c2ccc3c(c2)OCO3)cc(=O)c2c(C)oc(C)c12	-0.5%	.	-0.4%	1.9%	.	.
CCN(CC)CCN(C)c1ccc(/C=C/c2ccnc3ccccc23)cc1	.	.	0.4%	.	.	.
Cc1nc2c(C(=O)NCc3ccco3)cnn2c(C)c1Cc1ccc(F)cc1Cl	10.0%[38.3 µM]	-11.3%	31.6µM*	0.0%	?	-26.5%
Cc1nc(C(C)N(C)Cc2nc(-c3ccc4c(c3)OCO4)no2)c(C)s1 (stereo not drawn)	3.1%	?	.	-3.2%	17.8µM*	-15.1%
CCOC(=O)c1c(NC(=O)CCC(=O)N(CC)CC)sc2c1CC(C)(C)OC2	1.5%	?	-16.6%	14.1%	?	-8.5%
NCCNCCN	.	-15.5%	.	.	-14.3%	3.16µM*
CCN1/C(=C2/OC(=S)N(C)C2=O)Sc2ccccc21	6.8%	-0.3%	-1.2%	-1.0%	-28.3%	-22.1%
O=C(NCc1ccc(Cl)cc1)C1CCCN(c2nc3ccccc3n3cccc23)C1 (stereo not drawn)	-0.4%	.	-22.6%	0.8%	.	.
CNC(CC(=O)c1ccc([N+](=O)[O-])cc1)C(Cl)(Cl)Cl (stereo not drawn)	-2.0%	12.6µM*	-8.4%	?	?	10µM*
Cc1ccc(NC(=O)NCCSc2ccc(C)cc2)cc1	0.6%	-6.6%	0.8%	-0.4%	25.2%	15.2%
CCn1c(C)nc2cc(C(=O)N/N=C/c3ccccc3)ccc21	-0.2%	?	.	0.9%	-39.2%	2.5%
CCOC(=O)c1cc2c(=O)n3ccccc3nc2n(Cc2ccco2)c1=NC(=O)c1cc(C)cc(C)c1	7.0%	.	3.9%	11.1%	.	.
O=C(Nc1cccnc1Cl)c1ccc(Cl)cc1	-0.1%	16.7%	.	.	6.8%	9.8%
CN(C)c1cc(N2CCOCC2)nc(C#N)n1	1.6%	.	-1.2%	.	.	.
CC(C)N1C(=S)N(Cc2ccco2)C(=O)C1CC(=O)Nc1ccccc1 (stereo not drawn)	0.7%	-7.6%	.	-0.4%	17.8µM*	-38.9%
CC1=NN(C(N)=S)C(=O)C1N=Nc1ccc(C)cc1C (stereo not drawn)	.	1.12µM*	.	3.8%	0.501µM*	-3.3%
